In PubChem BioAssay (NCI) one finds growth data, which are given here for eight molecules.

About 83,000 compounds went through this panel and 20% of them were active in at least one assay; those are over-represented in the sample as a whole.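 Step 1: grow cells in 96-well plates. Step 2: add test compound at a single concentration. Step 3: incubate 48 h. Step 4: record percent growth.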 Unmarked numbers belong to inactive results. Activity calls are given as the source filed them. Rule for the calls: active = growth percent below 10; inactive = the rest.

Test in all cases: NCI-60 one-dose screen, 48 h (100 = growth as untreated, 0 = no growth, -100 = all killed)
Holding throughout (details): 10 µM unless noted

Assay [1] relates to DU-145 prostate.
Assay [2] concerns K-562 leukemia.
The subject of assay [3] is MALME-3M melanoma.
Assay [4] concerns MDA-MB-231 breast.
Assay [5] concerns RXF 393 renal.
The test system of assay [6] is SF-268 CNS.
In assay [7] the test system is SF-539 CNS.
Assay [8] relates to UACC-257 melanoma.
The subject of assay [9] is M14 melanoma.
Assay [10] deals with HCT-15 colon.
Assay [11] relates to HT29 colon.
In assay [12] the test system is SNB-75 CNS.
Assay [13] deals with SNB-19 CNS.
Assay [14] has as its system U251 CNS.
Assay [15] relates to PC-3 prostate.
Assay [16] concerns SK-MEL-5 melanoma.
The subject of assay [17] is UACC-62 melanoma.
Assay [18] has as its system LOX IMVI melanoma.
The subject of assay [19] is SK-MEL-28 melanoma.
The test system of assay [20] is SF-295 CNS.

For the molecule `CCOC(=O)Nc1ccc2nc(-c3cscn3)[nH]c2c1`, the growth was 72.9% in assay [1]; 19.1% in assay [2]; 22% in [3]; 59.9% in assay [4]; 39.2% in assay [5]; 66.5% in assay [6]. For the same molecule, the growth in assay [7] was 62.9%; in assay [8], 66.6%; in assay [9], 16.1%; in assay [10], 37.8%; in assay [11], 14.8%; in assay [12] it was 33.1%. The growth in [13] is 63.2%; in assay [14], 35%; in [15] it was 82.2%; in assay [16], 31.9%; in [17] it was 45.4%; in [18], 46.6%. Moreover, the growth in assay [19] is 53.4%.
Turning to `CNC(=O)c1cc(Oc2ccc(NC(=O)c3nc(S(C)(=O)=O)n(C)c3-c3ccc(F)cc3)cc2)ccn1`, the growth in assay [1] is 56.9%; in [2], 61%; in [3], 77.5%; in assay [4], 83%; in assay [5] it was 58.4%; in assay [6] it was 70.4%. Moreover, the growth was 70.2% in assay [20]; 85.6% in [7]; 96.4% in [8]; 50.4% in assay [9]; 57.8% in assay [10]; 71.9% in [11]. Further, the growth is 85% in [13]; 76.1% in [14]; 64.1% in assay [15]; 73.8% in [16]; 62% in assay [17]; 62.4% in assay [18]. In addition, in assay [19], the growth was 95.7%.
`Cc1nc2ccc(Nc3nc(N4CCOCC4)nc(N4CCN(C)CC4)n3)cc2n1Cc1ccccc1`: the growth was 98.4% in assay [1]; 29.3% in [2]; 65.7% in [3]; 68.5% in assay [4]; 61.1% in assay [5]; 68.8% in assay [6]. Also, the growth in [20] was 90.1%; in assay [7] it was 76.5%; in assay [8] it was 82.5%; in assay [9] it was 83.4%; in assay [10], 87.4%; in assay [11], 53%. For the same molecule, the growth in assay [14] is 73.5%; in assay [15], 90%; in [16] it was 71.4%; in assay [17] it was 107%; in assay [18] it was 74.7%; in [19], 64.1%.
On to `CCOC(CN1CCN(CC(C)C(=O)c2ccccc2)CC1)c1ccccc1` (stereo not given), for which the growth in assay [1] is 112%; in assay [2], 115%; in assay [3] it was 105%; in assay [4], 95.5%; in assay [5] it was 99.5%; in assay [6], 113%. For the same molecule, the growth in [20] was 92.6%; in [7], 111%; in assay [8], 93.2%; in assay [9], 114%; in assay [10] it was 100%; in assay [12] it was 79%. Further, the growth in [13] was 97.8%; in assay [14], 90.5%; in [15] it was 93.6%; in assay [16], 90.1%; in assay [17], 105%; in assay [18] it was 101%. In addition, in [19], the growth was 98%.
In the case of `COc1cc(NC(C)CCCN)c2ncccc2c1Oc1ccc(Cl)cc1` (stereo not given), the growth is 74.8% in assay [1]; 52.2% in [2]; 88.1% in [3]; 42.4% in [4]; 79.5% in assay [5]; 77.5% in assay [6]. Further, the growth was 81.2% in assay [7]; 88.5% in assay [8]; 74.4% in assay [9]; 84.5% in assay [10]; 34.5% in assay [11]; 78.7% in assay [12]. For the same molecule, the growth in [13] is 91%; in assay [14], 72.7%; in assay [15], 63.9%; in assay [16] it was 81%; in assay [17], 91.1%; in assay [18], 39.9%. Further, in assay [19], the growth is 109%.
Turning to `COc1ccc([C@@H]2[C@@H](Oc3ccccc3)C(=O)N2c2cc(OC)c(OC)c(OC)c2)cc1F`, the growth was 9.48% (active) in assay [1]; 4.73% (active) in assay [2]; 65.5% in assay [3]; 12.4% in [4]; 3.39% (active) in assay [5]; 25.3% in assay [6]. The growth is 3.68% (active) in assay [20]; -21.1% (active) in assay [7]; 57.3% in [8]; 5.14% (active) in assay [9]; 12.7% in assay [10]; 61.4% in assay [12]. In addition, the growth in [13] was 19.9%; in [14] it was 4.18% (active); in [15], 20.7%; in [16], -15.1% (active); in [17], 0.0629% (active); in [18], 14%. Besides, the growth in [19] is 48.9%.
Consider `COc1ccc(/C=C2\N=C(c3cccnc3)N(c3ccccc3)NC2=O)cc1`, for which the growth in assay [1] was 104%; in assay [2] it was 107%; in [3], 97.4%; in assay [4] it was 92.1%; in assay [5], 89.9%; in [6] it was 91.9%. Also, the growth in [20] is 95.2%; in assay [7] it was 103%; in [8], 102%; in assay [9], 92.8%; in assay [10], 95.1%; in assay [11], 107%. For the same molecule, the growth was 96.8% in [13]; 106% in [14]; 74.2% in [15]; 98.7% in assay [16]; 95.4% in assay [17]; 92.7% in assay [18]. The growth in assay [19] was 129%.
Turning to `COc1cccc(CC(C)=C(c2ccc(OCCCN(C)C)cc2)c2ccc(OCCCN(C)C)cc2)c1`, the growth is -94.4% (active) in assay [1]; -67.5% (active) in [2]; -87% (active) in [3]; -82.2% (active) in assay [4]; -89.5% (active) in assay [5]; -81.8% (active) in assay [6]. Further, the growth in assay [20] was -68.2% (active); in assay [7], -91.6% (active); in assay [8], -82.3% (active); in [9], -80% (active); in assay [10], -78.4% (active); in [12] it was -94.9% (active). Further, the growth is -72.1% (active) in assay [13]; -94.8% (active) in assay [14]; -89.4% (active) in assay [15]; -95.3% (active) in assay [16]; -84.7% (active) in assay [17]; -79.6% (active) in assay [18].
